Compounds without any hit were thinned out: in the full panel of roughly 83,000, 20% have a hit.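 Growth was measured after 48 h exposure to one concentration of compound in 96-well plates. Values under 10 count as active.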 Values without a mark were called inactive. The source made the active and inactive calls.
What was measured:
Experiment in all cases: NCI-60 one-dose screen, 48 h (100 = growth as untreated, 0 = no growth, -100 = all killed)
Settings in all cases: 10 µM unless noted
HCT-15 colon = system: HCT-15 colon
HT29 colon = system: HT29 colon
SNB-75 CNS = system: SNB-75 CNS
SNB-19 CNS = system: SNB-19 CNS
U251 CNS = system: U251 CNS
PC-3 prostate = system: PC-3 prostate
SK-MEL-5 melanoma = system: SK-MEL-5 melanoma
UACC-62 melanoma = system: UACC-62 melanoma
LOX IMVI melanoma = system: LOX IMVI melanoma
SK-MEL-28 melanoma = system: SK-MEL-28 melanoma

Row | Structure (SMILES) | growth (HCT-15 colon) | growth (HT29 colon) | growth (SNB-75 CNS) | growth (SNB-19 CNS) | growth (U251 CNS) | growth (PC-3 prostate) | growth (SK-MEL-5 melanoma) | growth (UACC-62 melanoma) | growth (LOX IMVI melanoma) | growth (SK-MEL-28 melanoma)
1 | Cc1ccc(C)n1-c1ccccc1-n1c(C)ccc1C | 115% | 103% | 87.2% | 108% | 102% | 98.7% | 104% | 87.5% | 90.9% | 93.6%
2 | CN(C)CCNC(=O)c1cc2c3cc(Cl)ccc3[nH]c2c2ncccc12 | 14.2% | 0.808% (active) | 44.7% | 40% | 11.5% | 22.4% | -38.8% (active) | -86.5% (active) | -77.5% (active) | -59.3% (active)
3 | CC(C)(C)CC(C)(C)NC(=O)Nc1ncccc1OCc1ccccc1 | 86.2% | 80.9% | 91.5% | 95.9% | 96.4% | 82.4% | 92.8% | 81.4% | 90.7% | 103%
4 | O=C1c2ccc3c4c5ccc(c24)C(=O)N1CCCOCCCCOCCCNCc1ccc(cc1)CNCCCOCCCCOCCCN(C3=O)C5=O | -41% (active) | -18.7% (active) | 98.1% | -2.17% (active) | -78.3% (active) | 6.2% (active) | -99.9% (active) | -90.3% (active) | -87.8% (active) | -24.1% (active)
5 | O=c1[nH]c(-c2ccccc2)nc2sc3cc(O)ccc3c12 | 69.4% | 106% | 83.2% | 99.8% | 84.1% | 77.3% | 86.3% | 73.6% | 82.7% | 93.9%
6 | O=C1c2c(c3c4ccccc4[nH]c3c3ccc4ccccc4c23)C(=O)N1CCN1CCOCC1 | 20.6% | 35.6% | 63.7% | 56% | 32.3% | 35.1% | 37.4% | 38.7% | 27.2% | 73.9%
7 | CCCNc1nc2ccccc2c2c1S(=O)(=O)c1ccc(Cl)cc1C2=O | 7.22% (active) | 9.72% (active) | 15.6% | 24.4% | 1.6% (active) | 25.1% | 2.77% (active) | 10.9% | 4.45% (active) | 32.8%
8 | CN(C)c1ccc(-c2c(C#N)c(N)nn2C(=O)c2ccc(NC(=O)c3ccccn3)cc2)cc1 | 85.2% | 113% | 102% | 99.4% | 99.3% | 77.4% | 101% | 73.2% | 65.3% | 108%
9 | O=C(/C=C/c1ccco1)Nc1ncc(Cc2cccc(C(F)(F)F)c2)s1 | 10.9% | 3.46% (active) | -1.69% (active) | 34.3% | 5.08% (active) | 17% | 12.5% | 5.19% (active) | 5.43% (active) | 46.4%
10 | CC(=O)N1N=C(c2ccc(Nc3nc(Nc4ccccc4)nc(Nc4ccccc4)n3)cc2)CC1c1ccccc1 (stereo not given) | 87% | 103% | 90.8% | 84.3% | 92.6% | 80.5% | 78.4% | 91% | 89.4% | 111%
11 | CN(C)CC(C)(C)C(=O)/C=C/c1ccccc1 | -47.6% [25 µM] (active) | -16.7% [25 µM] (active) | -13.7% [25 µM] (active) | -1% [25 µM] (active) | -41.5% [25 µM] (active) | -34.4% [25 µM] (active) | -86.8% [25 µM] (active) | -73.6% [25 µM] (active) | -84.8% [25 µM] (active) | -61.6% [25 µM] (active)

— PubChem BioAssay (NCI)
